# According to ChEMBL document CHEMBL4808148, “HDAC6 screening dataset using tau-based substrate in an enzymatic assay yields selective inhibitors and activators” (2021):
# About 390 (7%) of roughly 5,600 compounds showed an effect of 50% or more. This excerpt belongs to a sample that is enriched for strong results. Starred links: 1 amine or outer side, 2 acyl side, 3 side chain; linkers in the order of their positions; H or OH if unused. Positions of bridges follow the written chain, without caps; N, C: chain ends. Non-standard residues stand in square brackets, D forms with d. Residues, ends and D or L forms follow the SMILES beside them. *: point of attachment. pTerphenylCO(4''-OnC5H11) = CCCCCOc1ccc(-c2ccc(-c3ccc(C(=O)*)cc3)cc2)cc1; Orn(4R-OH,5R-OH) = O=C([C@H](C[C@@H](O)[C@@H](O)N[*:3])N[*:1])[*:2]; hTyr(3S-OH,4S-OH) = N[C@H](C(=O)O)[C@H](O)[C@@H](O)c1ccc(O)cc1; Pro(3S-OH,4S-Me) = C[C@H]1CN[C@H](C(=O)O)[C@H]1O; Hyp = O=C(O)[C@@H]1C[C@@H](O)CN1
# Assays:
# [1] = target: T1, Protein deacetylase HDAC6 (Homo sapiens) (UniProt Q9UBN7); settings: at 10 µM
# T1 sequence (whole entry): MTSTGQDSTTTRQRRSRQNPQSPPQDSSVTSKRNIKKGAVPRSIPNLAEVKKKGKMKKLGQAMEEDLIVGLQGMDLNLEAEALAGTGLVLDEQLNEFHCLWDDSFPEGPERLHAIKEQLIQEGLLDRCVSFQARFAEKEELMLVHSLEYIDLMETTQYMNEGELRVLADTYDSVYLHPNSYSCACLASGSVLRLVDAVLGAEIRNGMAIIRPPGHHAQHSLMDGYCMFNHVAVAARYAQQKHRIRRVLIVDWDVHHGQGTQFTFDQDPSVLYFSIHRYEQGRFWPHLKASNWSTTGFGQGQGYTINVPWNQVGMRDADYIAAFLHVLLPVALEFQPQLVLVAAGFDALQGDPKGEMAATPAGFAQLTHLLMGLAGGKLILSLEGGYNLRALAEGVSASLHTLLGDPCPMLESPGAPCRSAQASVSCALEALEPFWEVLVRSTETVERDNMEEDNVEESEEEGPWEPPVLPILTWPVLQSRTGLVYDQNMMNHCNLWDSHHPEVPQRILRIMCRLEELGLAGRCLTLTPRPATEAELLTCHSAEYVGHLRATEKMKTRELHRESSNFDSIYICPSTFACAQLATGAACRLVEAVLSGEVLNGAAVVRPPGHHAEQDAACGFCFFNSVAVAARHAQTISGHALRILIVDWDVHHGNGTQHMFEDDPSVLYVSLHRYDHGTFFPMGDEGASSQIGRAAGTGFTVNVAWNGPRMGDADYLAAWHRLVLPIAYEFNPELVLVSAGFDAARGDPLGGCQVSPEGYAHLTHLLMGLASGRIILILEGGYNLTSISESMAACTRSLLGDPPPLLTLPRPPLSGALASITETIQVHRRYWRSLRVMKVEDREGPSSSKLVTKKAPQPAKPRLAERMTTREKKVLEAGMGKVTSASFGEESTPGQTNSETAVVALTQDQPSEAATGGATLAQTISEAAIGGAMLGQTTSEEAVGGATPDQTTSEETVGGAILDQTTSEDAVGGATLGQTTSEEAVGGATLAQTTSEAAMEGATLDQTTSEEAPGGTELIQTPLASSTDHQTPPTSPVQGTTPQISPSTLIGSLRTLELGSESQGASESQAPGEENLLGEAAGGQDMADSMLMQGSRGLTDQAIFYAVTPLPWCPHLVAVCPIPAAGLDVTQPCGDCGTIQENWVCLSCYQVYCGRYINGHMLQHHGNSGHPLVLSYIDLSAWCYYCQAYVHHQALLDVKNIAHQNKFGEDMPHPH
# [2] = target: Protein deacetylase HDAC6 (Homo sapiens) (UniProt Q9UBN7); settings: at 10 µM; remark: listed apart in the source
Compound,inhibition [1] [%],inhibition [2] [%]
CC(=O)OC[C@H]1O[C@@](COC(C)=O)(O[C@H]2O[C@H](COC(C)=O)[C@@H](OC(C)=O)[C@H](OC(C)=O)[C@H]2OC(C)=O)[C@@H](OC(C)=O)[C@@H]1OC(C)=O,102,
COc1cc(C(=O)NCCCCCC(=O)O)cc(OC)c1OC,0.73,
Cc1nc(Cn2cnc3c2c(=O)n(C)c(=O)n3C)no1,24.3,
"VANADATE ION, CHEMBL1163564",,8.48
N#Cc1ccc(N2N=C3c4ccc(C(=O)O)cc4CC[C@@H]3[C@@H]2C2CCCC2)cc1Cl,20.4,
Brc1c(Br)c(Br)c2[nH]nnc2c1Br,55.5,
CCCC(CCC)C(=O)NCc1ccc2c(cnn2-c2ccccc2OC)c1,-9.99,
CCC[C@H](N[C@@H](C)C(=O)N1[C@H](C(=O)O)C[C@@H]2CCCC[C@@H]21)C(=O)O,-9.35,
COc1ccc(NS(=O)(=O)c2ccc(/N=N/c3ccc(O)c(C(=O)O)c3)cc2)nn1,35.8,
CC(=O)c1ccc2c(c1)N(CCCN(C)C)c1ccccc1S2,43.7,
CN(C)CCC=C1c2ccccc2CCc2ccccc21,60.4,
OCCn1cc(-c2ccc3c(c2)CC/C3=N\O)c(-c2ccncc2)n1,-0.22,
CC(C)Oc1ccc(-c2nc(-c3cccc4c3CCC4NCCC(=O)O)no2)cc1C#N (stereo not drawn),25.6,
COc1cc(-c2ccc(/N=N/c3ccc4c(S(=O)(=O)O)cc(S(=O)(=O)O)c(N)c4c3O)c(OC)c2)ccc1/N=N/c1ccc2c(S(=O)(=O)O)cc(S(=O)(=O)O)c(N)c2c1O,69.8,
CC(C)(C)NCC(O)COc1cc(Cl)ccc1Cl (stereo not drawn),2.55,
c1ccc2c(c1)Nc1ccccc1S2,74.6,
O=C(O)c1ccc(N2N=C(Cc3ccccc3)/C(=C\c3ccc(-c4ccccc4F)o3)C2=O)cc1,5.2,
CCCOc1ccc2c(c1)CC[C@@H]1[C@@H]2CC[C@]2(C)[C@@H](OC)CC[C@@H]12,-9.5,
C[C@H](CCC(=O)O)[C@H]1CC[C@H]2[C@@H]3[C@H](O)C[C@@H]4C[C@H](O)CC[C@]4(C)[C@H]3CC[C@]12C,3.14,
O=C1C=Cc2cc(Br)ccc2C1=O,48.5,
Nc1nc(OCc2ccccc2)c2nc[nH]c2n1,68.9,
N[C@H](C(=O)O)[C@@H]1CC(Cl)=NO1,2.38,
CC(C(=O)O)c1ccc2c(c1)Cc1ccccc1-2 (stereo not drawn),63.7,
O=C(Oc1ccccc1)c1ccccc1O,77.2,
Cn1cncc1[C@@](N)(c1ccc(Cl)cc1)c1ccc2c(c1)c(-c1cccc(Cl)c1)cc(=O)n2C,-5.64,

Compound,inhibition [1] [%],inhibition [2] [%]
COc1ccc2cc(-c3cc(-c4cc(Cl)cc(Cl)c4)nn3[C@@H](C)c3ccc(C(=O)NCCC(=O)O)cc3)ccc2c1,18.3,
CCOC(=O)C(=O)Nc1cccc(OC)c1C(N)=O,24.8,
CC(=O)O[C@H]1C[C@@H]2CC[C@@H]3[C@H](CC[C@@]4(C)[C@H]3C[C@H](N3CC[N+](C)(C)CC3)[C@@H]4OC(C)=O)[C@@]2(C)C[C@@H]1N1CC[N+](C)(C)CC1,-3.02,
COC(=O)N1CC[C@@H]2[C@H]1CCC[C@@]2(O)C#Cc1cccc(C)c1,29.3,
CCOc1nc2c(N)ncnc2n1CC,7.36,
C[C@H](N)C(=O)N[C@@H](CCC(N)=O)C(=O)O (H-Ala-Gln-OH),-3.39,
C[C@]12CC[C@H]3C(=CCc4cc(O)ccc43)[C@@H]1CCC2=O,53.8,
COc1cc(OC)nc(O[C@H](C(=O)O)C(OC)(c2ccccc2)c2ccccc2)n1,-2.76,
CN(C)CCCSc1ccccc1NC(=O)/C=C/c1ccccc1,97.2,
O/N=C/c1cc[n+](COC[n+]2ccc(/C=N/O)cc2)cc1,-4.53,
Cc1cc(/C=c2/sc3nc4ccccc4n3c2=O)c(C)n1-c1ccccc1,-0.72,
CC(C)OC(=O)Nc1cccc(Cl)c1,81,
"PHENYLMERCURIC ACETATE, CHEMBL1333953",,113
CN(C)[C@@H]1CCc2[nH]c3ccc(NC(=O)c4ccc(F)cc4)cc3c2C1,6.78,
O=C(O)[C@@H](c1ccc(OCc2ccc3ccccc3n2)cc1)C1CCCC1,93.6,
Cc1nc2c(c(=O)[nH]1)CSCC2,36,
CCCN(CCC)C(=O)Cc1c(-c2ccc(Cl)cc2)nc2ccc(Cl)cn12,-6.78,
C#Cc1cncc([C@@H]2CCCN2C)c1,18.9,
O=C(Nc1cc(C(F)(F)F)cc(C(F)(F)F)c1)c1cc(Cl)ccc1O,3.28,
CC1(C)OC(=O)C(OCC2CC2)=C1c1ccc(S(C)(=O)=O)cc1,-6.89,
O=C(OCCO)c1ccccc1O,5.24,
O=C1c2ccccc2C(=O)c2ccccc21,44.4,
CCCCCCCCCC(=O)OCCN1CCN(CCCN2c3ccccc3Sc3ccc(C(F)(F)F)cc32)CC1,1.38,
"ESCIN, CHEMBL4594473",,3.89
O=C(O)CCCCCCNC1c2ccccc2CCc2ccccc21,0.36,

Compound,inhibition [1] [%],inhibition [2] [%]
Cc1ccccc1N1CCN(S(=O)(=O)CC23CCC(C[C@@H]2NC(=O)[C@@H](N)CCS(C)(=O)=O)C3(C)C)CC1 (stereo partly drawn),2.99,
CC(C)c1nnc(-c2ccc(-c3ccccc3)nc2)n1-c1cccc2nonc12,4.02,
CNC(C)CC1CCCCC1 (stereo not drawn),-3.99,
COc1cn(-c2ccc(-n3cccn3)cc2F)nc(-c2ccnn2-c2ccccc2)c1=O,0,
O=C(O[C@@H]1C[C@@H]2C[C@H]3C[C@H](C1)N2CC3=O)c1c[nH]c2ccccc12,61.3,
CCOC(=O)C1=C(N)Oc2ccc(Br)cc2C1C(C#N)C(=O)OCC (stereo not drawn),27.8,
O=C(Nc1cccc(Cl)c1)c1ccccn1,104,
O=C(Nc1ccc(S(=O)(=O)Nc2ccccc2Cl)c(Cl)c1)c1ccccn1,50.8,
O=C(Nc1ccncc1)C(=O)c1cn(Cc2ccc(Cl)cc2)c2ccccc12,11.2,
CC(C)C(N)=O,26.5,
"CCCCCOc1ccc(-c2ccc(-c3ccc(C(=O)N[C@H]4C[C@@H](O)[C@@H](O)NC(=O)[C@@H]5[C@@H](O)[C@@H](C)CN5C(=O)[C@H]([C@@H](C)O)NC(=O)[C@H]([C@H](O)[C@@H](O)c5ccc(O)cc5)NC(=O)[C@@H]5C[C@@H](O)CN5C(=O)[C@H]([C@@H](C)O)NC4=O)cc3)cc2)cc1 ({pTerphenylCO(4''-OnC5H11)}-[Orn(4R-OH,5R-OH)]T[Hyp][hTyr(3S-OH,4S-OH)]T[Pro(3S-OH,4S-Me)]; lactam 1-C)",16.9,
Nc1ccn([C@H]2CO[C@@H](CO)S2)c(=O)n1,9.97,
COc1cc(NC(=O)c2cccc(-n3cc(NC(=O)Nc4cccc(C)c4)cn3)c2)cc(OC)c1OC,0.29,
Oc1ccc(-c2nc3cc(O)cc(Br)c3o2)cc1,101,
CC1(N2CCC(n3c([C@H]4CCCNC4)nc4ccccc43)CC2)CCCCCCC1,-2.41,
Cc1c(F)cc(C(=O)NC2CC2)cc1-c1c(F)cn2c(C(C)(C)C)nnc2c1F,-2,
O=C(C(c1ccccc1)c1ccccc1)N1CCN(CC(O)COc2cccc3ncccc23)CC1 (stereo not drawn),5.51,
CC(C)c1cnn2c(NCc3ccccc3)cc(NCCCCCCN)nc12,61.1,
Nc1nc(NC2CC2)c2ncn([C@H]3C=C[C@@H](CO)C3)c2n1,-5.79,
CC(C)(C)C#Cc1cc(N(C(=O)[C@H]2CC[C@H](C)CC2)[C@H]2CC[C@@H](O)CC2)c(C(=O)O)s1,26.8,
[O-][n+]1ccccc1S,22.8,
CCN1CCCC(OC(=O)C(c2ccccc2)c2ccccc2)C1 (stereo not drawn),-1.02,
C[S+](CC[C@H](N)C(=O)[O-])C[C@H]1O[C@@H](n2cnc3c(N)ncnc32)[C@H](O)[C@@H]1O (stereo partly drawn),5.35,
CCS(=O)(=O)N(Cc1cccnc1)c1cccc(-c2ccc(C#N)cc2)c1,17,
CO[C@H]1/C=C\C=C(/C)C(=O)NC2=CC(=O)C(NCCN(C)C)=C(C[C@@H](C)C[C@H](OC)[C@H](O)[C@@H](C)/C=C(\C)[C@@H]1OC(N)=O)C2=O,6.6,

Compound,inhibition [1] [%],inhibition [2] [%]
Oc1ncc(N(CCCl)CCCl)c(O)n1,2.6,
O[C@@](Cc1nc(CC2(C(F)(F)F)CC2)c[nH]1)(c1ccc(-n2cccn2)cc1)C(F)(F)F,-0.94,
CCc1nc(C)ccc1O,3.81,
O=C(/C=C/c1ccc2ccc(C(F)(F)F)cc2n1)c1ccncc1,36.8,
CC(C)[C@@H](C)/C=C/[C@@H](C)[C@H]1CC[C@H]2C3=CC=C4C[C@@H](O)CC[C@]4(C)[C@H]3CC[C@]12C,26.6,
CN1CC[C@@]2(C)c3cc(O)ccc3N(C)[C@H]12,6.94,
O=S(=O)(O)c1ccc(O)cc1,4.16,
CN1CCN(c2ccc3[nH]c(-c4ccc5[nH]c(-c6ccc(O)cc6)nc5c4)nc3c2)CC1,64,
COc1ccc(-n2nc3c4c([nH]cc-3c2=O)CCCCC4)cc1,40.9,
CN(CCOP(=O)(O)O)C(=N)N,20.7,
CC1(CN)Cc2ccccc2C1,0.58,
COc1ccc2nc3c(c(N)c2c1)CCCC3,14.7,
"GADOTERIDOL, CHEMBL1200593",,-7.04
O=C1c2ccccc2CCC1CNCCc1ccc(O)cc1 (stereo not drawn),4.32,
Cc1cc(OCc2nc(-c3ccccc3Cl)cs2)ccc1OCC(=O)O,33.8,
N=C(Nc1ccccc1)Nc1ccccc1,15.5,
CC1(C)CCC(C)(C)c2cc(Cn3cccn3)c(/C=C/c3ccc(C(=O)O)cc3)cc21,-7.51,
CCCCc1ccc(C(N)=O)nc1,32.3,
CN(C)CCN1C(=O)c2cccc3cc(NC(N)=O)cc(c23)C1=O,-8.72,
Cc1cccc(C(=O)O)c1O,35.8,
CCC1=C[C@@H]2CN3CCc4c([nH]c5ccccc45)[C@@](C(=O)OC)(C2)[C@@H]13,2.61,
CC[C@H](C)[C@H]1O[C@]2(C=C[C@@H]1C)C[C@@H]1C[C@@H](C/C=C(\C)[C@@H](O[C@H]3C[C@H](OC)[C@@H](O[C@H]4C[C@H](OC)[C@@H](O)[C@H](C)O4)[C@H](C)O3)[C@@H](C)/C=C/C=C3\CO[C@@H]4[C@H](O)C(C)=C[C@@H](C(=O)O1)[C@]34O)O2,-4.72,
CCOC(=O)c1ccc(-c2ccc(OC(=O)N(C)Cc3cccc(-c4ccncc4)c3)cc2)cc1,5,
